The results in this text go back to PMC5540273 (PLoS ONE, 2017).

“And” between values parts separate entries of the source, which are not always exact repeats. Equal values may be shown once. Read-outs that look alike come from different tables or passages of the source.

Some test systems named below: QSK; RAF1; RET; RIOK1; RIOK2; RIOK3; RIPK1; RIPK2; RIPK4.
Conditions in all cases: concentration: 1 μM, replicates: in singlicate, n = 1
The next experiment has as its system T1, PYK2.
T1 construct: gene PTK2B
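Also: KINOMEscan kinase panel screen.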

In the case of `O=C(NCCNc1ccnc(Nc2ccc(F)cc2)n1)c1cc2ccccc2s1` [GSK1379874], the “%Inh” value with PYK2 is given as 29%; in the experiment with QSK, 0%; with RAF1, 10%; in the experiment on RET, 0%; with RIOK1, 23%; in the experiment with RIOK2, 0%. Moreover, the “%Inh” value in the experiment with RIOK3 was determined as 24%; with RIPK1, 0%; in the experiment on RIPK2, 0%; in the experiment with RIPK4 it was 18%.
As to `COc1ccc(Nc2ncc(C#N)c(Nc3ccccc3C(N)=O)n2)cc1N1CCN(C)CC1.Cl` [GSK1558669], the “%Inh” value amounted to 99.2% with PYK2; 94.7% with QSK; 32% in the experiment on RAF1; 99.9% in the experiment with RET; 100% with RIOK1; 98.7% with RIOK2. The “%Inh” value in the experiment with RIOK3 is 79%; in the experiment with RIPK1 it was 74%; with RIPK2, 76%; in the experiment on RIPK4 it was 98.9%.
Regarding `COc1ccc(COc2cc(-n3cnc4ccccc43)sc2C(N)=O)cc1` [GSK1024304], the “%Inh” value stood at 0% with PYK2; 0% in the experiment on QSK; 4% in the experiment on RAF1; 26% with RET; 0% in the experiment on RIOK1; 80% with RIOK2. The “%Inh” value in the experiment with RIOK3 amounted to 0%; with RIPK1, 4%; with RIPK2, 0%; in the experiment on RIPK4, 0%.
Turning to `O=c1cc(N2CCOCC2)nc2n(Cc3cccc(C(F)(F)F)c3)ccn12` [GSK2297543], the “%Inh” value is 3% with PYK2; 3% in the experiment with QSK; 5% in the experiment with RAF1; 0% in the experiment with RET; 26% in the experiment on RIOK1; 7% with RIOK2. Besides, the “%Inh” value in the experiment with RIOK3 turned out to be 19%; with RIPK1, 10%; in the experiment with RIPK2 it was 12%; with RIPK4, 0%.
Consider `NS(=O)(=O)CCc1cccc(Nc2nccc(-c3c(-c4cccc(NC(=O)c5c(F)cccc5F)c4)nn4ccccc34)n2)c1` [GSK336735], for which the “%Inh” value with PYK2 turned out to be 29%; with QSK it was 0%; in the experiment with RAF1 it was 92.8%; with RET, 99.9%; with RIOK1, 38%; in the experiment on RIOK2, 17%. Besides, the “%Inh” value in the experiment on RIOK3 was 26%; with RIPK1, 10%; in the experiment with RIPK2 it was 97.9%; in the experiment on RIPK4, 4%.
For `Fc1ccc(-c2ncn(CCCN3CCOCC3)c2-c2cccnc2)cc1` [SB-211743], the “%Inh” value with PYK2 is recorded as 0%; in the experiment on QSK it was 0%; with RAF1, 9%; in the experiment with RET, 3%; in the experiment on RIOK1 it was 17%; in the experiment on RIOK2 it was 53%. Further, the “%Inh” value in the experiment on RIOK3 turned out to be 0%; in the experiment with RIPK1, 0%; in the experiment on RIPK2 it was 0%; with RIPK4, 4%.
Regarding `NS(=O)(=O)c1cccc(-c2ccc3nccc(-c4cccc(S(N)(=O)=O)c4)c3c2)c1` [GW867253], the “%Inh” value with PYK2 is listed as 12%; in the experiment with QSK it was 13%; in the experiment with RAF1, 0%; in the experiment on RET, 0%; in the experiment with RIOK1 it was 0%; with RIOK2, 0%. Moreover, the “%Inh” value worked out at 0% in the experiment on RIOK3, 0% in the experiment with RIPK1, 3% in the experiment with RIPK2 and 0% in the experiment with RIPK4.
As to `O=C1Cc2cc(Nc3nc(NCc4cccc(S(=O)(=O)C(F)(F)F)c4)ncc3C(F)(F)F)ccc2N1`, the “%Inh” value is reported as 6% with PYK2; 0% with QSK; 0% with RAF1; 5% in the experiment on RET; 0% with RIOK1; 35% in the experiment with RIOK2. The “%Inh” value with RIOK3 came out at 0%; in the experiment on RIPK1 it was 2%; with RIPK2 it was 0%; in the experiment with RIPK4, 0%.
With `COCCNC(=O)c1ccc(-c2cc(C(=O)NC3CC3)cc(F)c2C)cc1` [GW868318], the “%Inh” value with PYK2 turned out to be 4%; in the experiment on QSK, 26%; in the experiment on RAF1 it was 7%; in the experiment with RET, 0%; with RIOK1 it was 0%; in the experiment with RIOK2, 7%. Further, the “%Inh” value in the experiment with RIOK3 was determined as 0%; in the experiment on RIPK1, 0%; with RIPK2, 8%; in the experiment on RIPK4 it was 47%.
`Cl.Oc1cccc(Nc2ccnc3cc(-c4ccncc4)ccc23)c1` [GW494601]: the “%Inh” value in the experiment with PYK2 stood at 0%; in the experiment with QSK, 63%; in the experiment on RAF1 it was 22%; with RET, 99.9%; in the experiment with RIOK1, 0%; in the experiment with RIOK2 it was 0%. For the same compound, the “%Inh” value with RIOK3 is listed as 0%; with RIPK1 it was 15%; with RIPK2, 83%; in the experiment on RIPK4, 47%.
Regarding `Cc1cn2c(=O)cc(N3CCOCC3)nc2n1Cc1cccc(Cl)c1Cl` [GSK2334006], the “%Inh” value was 13% in the experiment with PYK2; 0% in the experiment with QSK; 22% with RAF1; 21% in the experiment with RET; 56% with RIOK1; 29% with RIOK2. Besides, the “%Inh” value worked out at 4% in the experiment on RIOK3, 0% in the experiment with RIPK1, 14% in the experiment with RIPK2 and 6% with RIPK4.
For `COc1cc2c(cc1OCCN1CCN(C)CC1)ncc1c3ccc(C#N)cc3[nH]c21`, the “%Inh” value in the experiment with PYK2 turned out to be 2%; with QSK, 67%; in the experiment on RAF1 it was 0%; in the experiment with RET, 29%; in the experiment with RIOK1 it was 93.1%; in the experiment with RIOK2 it was 24%. The “%Inh” value in the experiment with RIOK3 was determined as 85%; in the experiment on RIPK1, 14%; in the experiment with RIPK2 it was 49%; with RIPK4 it was 15%.
As for `[2H]C([2H])(c1cccc(C(F)(F)F)c1C)n1ccn2c(=O)nc(N3CCOCC3)cc12` [GSK2336394], the “%Inh” value with PYK2 came to 4%; in the experiment on QSK it was 0%; in the experiment with RAF1, 10%; in the experiment on RET, 14%; in the experiment on RIOK1, 23%; in the experiment with RIOK2 it was 6%. The “%Inh” value with RIOK3 turned out to be 0%; with RIPK1, 0%; in the experiment on RIPK2, 7%; in the experiment on RIPK4, 5%.
As for `O=C1NC(=O)C(N2CCc3ccccc32)=C1c1cccc(Cl)c1` [SB-408010], the “%Inh” value with PYK2 is listed as 12%; in the experiment on QSK it was 0%; in the experiment with RAF1, 0%; in the experiment on RET, 4%; with RIOK1 it was 5%; with RIOK2, 0%. Besides, the “%Inh” value is given as 30% with RIOK3, 0% in the experiment on RIPK1, 0% in the experiment with RIPK2 and 0% in the experiment with RIPK4.
In the case of `CC(C)(CN)c1nc(-c2ccc(Cl)c(O)c2)c(-c2ccncc2)[nH]1.O=C(O)C(F)(F)F` [SB-477794], the “%Inh” value was 0% and 17% in the experiment on PYK2 (1 µM); 91.5% and 86% with QSK (1 µM); 98.5% and 95.1% in the experiment on RAF1 (1 µM); 99.9% in the experiment on RET; 0% and 1% in the experiment on RIOK1 (1 µM); 0% in the experiment with RIOK2. In addition, the “%Inh” value in the experiment with RIOK3 is 0%; in the experiment with RIPK1 (1 µM), 2% and 0%; in the experiment with RIPK2 (1 µM), 92.7% and 90%; in the experiment on RIPK4 (1 µM), 36% and 5%.
Turning to `NCCNS(=O)(=O)c1ccc(-c2ccnc3[nH]ccc23)cc1` [GSK977617], the “%Inh” value is 31% and 21% in the experiment on PYK2 (1 µM); 6% and 15% with QSK (1 µM); 2% and 0% in the experiment with RAF1 (1 µM); 28% and 19% in the experiment on RET (1 µM); 91.4% in the experiment on RIOK1 (1 µM); 93.8% and 88% with RIOK2 (1 µM). Also, the “%Inh” value with RIOK3 (1 µM) was 78% and 84%; in the experiment on RIPK1 (1 µM) it was 9% and 8%; in the experiment on RIPK2 it was 0%; with RIPK4 (1 µM), 50% and 29%.
